Test results from PubChem BioAssay AID743103 (Vanderbilt Specialized Chemistry Center, 2013).
A number with no mark means an inactive call. How the calls were made is not given here.

These compounds were tested against Muscarinic acetylcholine receptor M3 (Homo sapiens) (UniProt P20309) (assay: human M3 receptor modulation in M5 NAM selectivity check, counter-screen for M5 NAM project, cell-based, CHO-K1 hM3, Fluo-4 calcium flux, ACh EC20 (AID 743103)). Conditions: series mostly up to 30 µM; % of max ACh response: at the top concentration.

In order of falling “% of max ACh response” value:
1. O=C(c1cc(F)cc(F)c1)N1CCN2C(=O)c3ccccc3C12c1ccc(Cl)cc1 (stereo not given)  81.5
2. O=C(c1ccc(F)c(F)c1)N1CCN2C(=O)c3ccccc3C12c1ccccc1 (stereo not given)  80.1
3. O=C(c1ccc(F)c(F)c1)N1CCN2C(=O)c3ccccc3C12c1ccc(Cl)cc1 (stereo not given)  75.5
4. O=C(c1ccc(F)cc1)N1CCN2C(=O)c3ccccc3C12c1ccccc1 (stereo not given)  73.3
5. O=C(c1ccc(F)c(F)c1)N1CCN2C(=O)c3ccccc3[C@@]12c1ccc(Cl)cc1  53.5
